From PubChem
A selection: hits, their analogues and other compounds. The true share with any hit is near 2.6%.
PME-1 primary: PME-1 inhibitors via competitive probe labeling, primary screen, biochemical, fluorescence polarization, FP-Rh probe, HTS. Protein phosphatase methylesterase 1 (Homo sapiens), Q9Y570. recombinant PME-1. inhibition, % at 5.9 µM. 320,000 tested, 0.53% active;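 active means inhibition above the campaign mean of all compounds plus 3 SD, cut at about 26% in these data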;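 further: competitive labeling of PME-1 active site by serine hydrolase directed probe; 0% = PME-1 with DMSO and 100% = wells lacking PME-1 enzyme; inhibitors block probe labeling so polarization falls and inhibition rises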
Target sequence (Q9Y570 whole entry, looked up): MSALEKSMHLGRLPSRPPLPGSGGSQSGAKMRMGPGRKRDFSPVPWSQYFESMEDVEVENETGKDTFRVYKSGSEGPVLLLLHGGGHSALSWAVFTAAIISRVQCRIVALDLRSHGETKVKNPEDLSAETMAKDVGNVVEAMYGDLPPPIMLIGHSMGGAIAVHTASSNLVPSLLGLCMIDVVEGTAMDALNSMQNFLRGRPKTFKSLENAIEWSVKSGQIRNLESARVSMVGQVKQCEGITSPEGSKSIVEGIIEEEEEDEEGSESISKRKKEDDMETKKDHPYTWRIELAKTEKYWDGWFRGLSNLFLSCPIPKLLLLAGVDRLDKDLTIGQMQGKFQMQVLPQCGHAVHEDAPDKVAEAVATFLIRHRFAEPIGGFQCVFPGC
PAD4 FP inh: human PAD4 inhibitors, primary screen, biochemical, fluorescence polarization, 1536-well format | AID 485272, 2010 | inhibition, % at 6.36 µM | Protein-arginine deiminase type-4 (Homo sapiens), Q9UM07 | recombinant PAD4, RCA probe fluorescence polarization | 330,000 tested, 0.41% active;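 active means percent inhibition above a cutoff equal to the mean of all tested compounds plus 3 SD, cut at about 15% in these data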;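 further: 0% = PAD4 with RCA probe and DMSO and 100% = probe without PAD4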
TCR-CD3 inh: inhibitors of human TCR-CD3 interaction, primary screen, biochemical, fluorescence, TAMRA-labeled TCR probe; T-cell receptor (TCR); inhibition, % at 9.4 µM; 360,000 tested, 0.37% active; AID 651800, 2012; in the data active means inhibition above about 19%;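 further: recombinant mutant TCR 2C K166C tagged with TAMRA read by polarization; 0% = receptor in buffer alone and 100% = receptor with positive control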
PRMT1 FP inh: PRMT1 methyltransferase inhibitors, primary screen, biochemical, fluorescence polarization; inhibition, % at 2.79 µM; Protein arginine N-methyltransferase 1 (Homo sapiens), Q99873; 370,000 tested, 1.3% active; recombinant PRMT1, activity-based probe fluorescence polarization;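 active means inhibition above about 21% made by adding two undisclosed values, limit read from the data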
Fam108B inh: mouse Fam108B serine hydrolase inhibitors, primary screen, counter-screen for RBBP9 inhibitor project, biochemical, fluorescence polarization; 300,000 tested, 0.33% active; AID 1947, 2009; inhibition, % at 9.51 µM; recombinant Fam108B, FP-Rh probe fluorescence polarization;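 active means inhibition above the screen mean inhibition plus 3 SD, computed separately per campaign, cut at about 18% in these data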;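 further: inhibitors lower polarization as less probe binds the enzyme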
SIAE inh: human SIAE inhibitors, primary screen, biochemical, fluorescence polarization, FP-Rh probe, 1536-well HTS | Sialate O-acetylesterase (Homo sapiens), Q9HAT2 | SIAE FP-Rh probe binding | inhibition, % at 9.66 µM | 370,000 tested, 0.69% active;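 active means inhibition above a cutoff: mean of compounds within the control limits plus 3 SD of those, cut at about 17% in these data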;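 further: 0% = plate median of compound wells and 100% = probe without SIAE protein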
An asterisk follows results filed as active; x = no result shown.

SMILES	PME-1 primary	PAD4 FP inh	TCR-CD3 inh	PRMT1 FP inh	Fam108B inh	SIAE inh
Cc1c(OCC(F)(F)F)ccnc1CS(=O)c1nc2ccccc2[nH]1 (stereo not given)	2.8	3.0	6.4	28.4*	-2.1	6.3
CCn1ncc(NC(=S)Nc2ccc(OC)c(OC)c2)c1C(N)=O	3.9	6.6	5.0	22.4*	-2.9	9.3
O=C(O)CC/C(=C\c1ccc(N2CCCC2)c([N+](=O)[O-])c1)c1nc2ccccc2s1	40.4*	-1.6	-7.9	11.9	-1.6	-13.8
C[C@H]1[C@@H](NC(=O)c2ccc(Cl)c(C(F)(F)F)c2)CC[C@@]23CCCN2C(=O)CCC[C@@H]13	x	x	x	-1.2	x	-1.1
NC(=O)c1ccc(NC(=S)NCc2ccco2)cc1	-4.5	-3.1	-4.2	3.0	-1.0	2.4
O=C(CSc1nc2cc(Cl)ccc2s1)NC(=O)NCc1ccco1	-5.8	-4.1	-4.7	21.2*	-3.0	1.7
NC(=O)CSc1cn(Cc2ccccc2)c2ccccc12	1.9	-4.6	-5.2	22.6*	10.7	5.5
Cc1cc(NC(=O)c2ccc(NS(=O)(=O)c3ccccc3F)cc2)no1	x	x	x	3.3	x	2.9
Cc1ccc(N=Cc2cc3c(cc2[N+](=O)[O-])OCO3)cc1[N+](=O)[O-]	7.5	-12.0	5.8	25.1*	7.6	4.2
O=C(Nc1ccc(-c2csc(Nc3ccccc3)n2)cc1)c1ccccc1	6.8	2.7	5.2	0.8	4.8	3.1
Oc1c(C=C2N=c3ccccc3=N2)sc(=S)n1-c1ccc2ccccc2c1	-7.3	-1.0	-0.4	3.3	-2.1	4.4
CC(C)(C)OC(=O)NCCCC1=CC2=CC(=O)C(C)(OC(=O)c3ccc(Cl)nc3)C(=O)C2=CO1 (stereo not given)	25.2	25.5*	x	x	7.5	x
CC(=O)NC1C(=O)N(CCN2CCOCC2)c2ccc(Cl)cc21 (stereo not given)	x	x	3.8	21.9*	x	0.6
O=C(NC(=S)Nc1ccc2[nH]c(=O)[nH]c2c1)c1ccccc1F	8.5	-1.5	-7.7	-0.4	-3.3	-5.6
CC(C)(C)N(Cc1cn(CC2CCCCC2)nn1)S(=O)(=O)c1ccc(F)cc1Br	x	x	x	1.5	x	-2.5
C#CCN(C1CC1)S(=O)(=O)c1ccccc1Br	x	x	x	-4.1	x	-7.2
CC(=O)N1CCN(C(=O)CSc2nc3cccnc3n2C)CC1	x	x	x	-1.5	x	0.0
CN(C)C=Nc1ccccc1C1C=NNC1=O (stereo not given)	28.2*	-9.3	x	x	1.0	x
COc1ccc(C2C(C(=O)Nc3ccccc3)=C(C)N=C3SCC(=O)N32)cc1 (stereo not given)	0.6	4.5	16.5	8.7	-0.8	-81.8
O=C(CCC(=O)Nc1ccc(Cl)cc1Cl)N/N=C/c1ccc([N+](=O)[O-])o1	1.8	-12.9	5.9	23.7*	1.6	13.5
CC(C)N1Cc2nnn(Cc3ccccc3)c2-c2cc(F)ccc2S1(=O)=O	x	x	x	-1.9	x	4.8
COc1cc2c(cc1OC)-c1cc3ccc4c(c3c[n+]1CC2)OCO4	5.3	-18.7	2.2	56.8*	3.1	8.1
Cc1cccc(Nc2nnc(SC/C(O)=C(\C#N)c3nc4ccccc4[nH]3)s2)c1C	81.9*	-3.2	-1.7	6.7	5.8	-0.9
CC(=O)Nc1ccc(NC(=O)Nc2cccc(Cl)c2)cc1	16.2	-5.5	-6.8	3.1	13.1	-0.1
O=C(Oc1ccccc1)c1ccc(NC(=O)c2ccco2)cc1	-7.8	-2.4	11.9	24.4*	-0.8	-1.7
SMILES	PME-1 primary	PAD4 FP inh	TCR-CD3 inh	PRMT1 FP inh	Fam108B inh	SIAE inh
CCOC(=O)C1(C(=O)OCC)COC(=O)C1CN1Cc2cc3ccccc3nc2C1 (stereo not given)	x	x	-0.4	22.7*	x	-3.0
CC(C)(C)c1cc[n+](-c2[nH]c(=O)sc2/C=N/NC(=O)c2ccccc2[O-])cc1	-1.8	-3.1	18.9	18.1	4.1	14.7
Cc1cc(=O)c2c(O)c(O)ccc2o1	-4.1	0.0	3.9	22.6*	-2.5	3.1
COC(=O)[C@@]12CCCCC=C1N(CCc1ccc(Cl)cc1)C(=O)[C@H]2CC(=O)NCCC(C)C	x	x	x	3.2	x	-2.1
CCCN1C(=O)c2[nH]nc(-c3ccccc3)c2C1c1ccc(F)cc1 (stereo not given)	x	x	-0.4	22.3*	x	-6.8
O=C(CSc1nnc(-c2ccncc2)n1Cc1ccco1)Nc1nccs1	4.1	7.1	-1.3	2.7	-0.6	2.5
CCCCOc1ccc(-c2nc(=S)[nH][nH]2)cc1	-1.8	5.2	6.9	22.2*	-1.3	-9.0
COC(=O)c1ccc2nc(-c3ccc(Cl)cc3)c(Cc3ccccc3OC)n2c1	x	x	-4.4	2.2	x	-2.4
CC(CCc1ccccc1)NC(=O)CN1CCN(c2ccc(O)cc2)CC1 (stereo not given)	9.2	-3.0	0.0	22.5*	-0.7	2.7
Nc1ccc(N2CCCCCC2)cc1	16.2	42.7*	x	x	12.9	x
CCOC(=O)[C@@]12CCCC3=C1N(CCC3)C(=O)[C@H]2CC(=O)NCc1ccccc1	x	x	x	2.1	x	4.5
O=C(Nc1cccc(Br)c1)OC1CC2CC1[C@H]1CCCCN1C2 (stereo not given in full)	x	x	x	1.9	x	-7.4
CCc1cc(SC#N)ccc1N	-5.1	4.1	6.2	23.9*	1.4	4.4
COc1cc(/C=N/NC(=O)c2cc(C34CC5CC(CC(C5)C3)C4)[nH]n2)ccc1O	15.2	0.3	-11.9	5.2	21.1*	3.2
CCN(CC)c1ccc2cc(NC(=O)CCC(=O)O)c(=O)oc2c1	1.3	0.9	16.3	34.0*	0.7	9.3
O=C(O)c1ccc(-c2ccc(/C=C3\NC(=O)N(Cc4ccc(Cl)cc4)C3=O)o2)cc1Cl	x	x	1.9	43.1*	x	-24.4
O=c1c2cnn(-c3ccccc3)c2nc(-c2cccs2)n1-c1ccc(Cl)cc1	5.0	0.6	-1.6	0.3	-10.8	-5.0
CSc1nsc(SCC(=O)Nc2c(C)n(C)n(-c3ccccc3)c2=O)n1	1.4	-0.2	2.9	21.5*	1.3	7.8
COc1ccc(Cn2ccc3ccc(-c4ccc5ccn(C(=O)c6ccc(C)cc6)c5c4)cc32)cc1	x	x	x	-0.7	x	-15.1
CC(C)CCNC(=O)C12CN(Cc3ccccc3)CC1C(c1ccc([N+](=O)[O-])cc1)=NO2 (stereo not given)	3.0	-4.8	1.1	21.8*	4.1	5.3
NNC(=O)c1cc(O)c(O)c(O)c1	-11.7	-0.5	56.7*	18.3	0.7	5.6
CCC(=O)NC(c1ccc(C)cc1)c1cc([N+](=O)[O-])c2cccnc2c1O (stereo not given)	8.8	24.9*	1.8	-0.1	1.8	11.3
N#CC1(C#N)COC23CCCCC2C1(C#N)C(=N)O3 (stereo not given)	1.2	7.7	18.7	22.1*	2.6	11.1
c1ccc(-c2nn(Cc3ncco3)c3ccccc23)cc1	x	x	x	-2.9	x	-6.4
O=C(CCc1nc(-c2ccccc2F)no1)NCCc1c[nH]c2ccccc12	x	x	x	0.8	x	2.6
